Here are results for 95 molecules from PubChem BioAssay AID488899 (Broad Institute, 2010).

The whole screen tested about 330,000 compounds, of which about 2,800 (0.85%) were called active.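 How the source made its calls: active means mean inhibition across replicates of 60% or more, whatever share of single replicates reaches that level; inconclusive means some that reach 60%, reason not given; inactive means mean inhibition across replicates below 60%.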 The sample as a whole holds a higher share of actives than the screen did.

The nature of this test: MITF transcriptional activity suppression – cell-based, SK-MEL-5, single point, luciferase, primary screen (AID 488899). Conditions: SK-MEL-5 TRPM1 promoter luciferase, 24 h; at 12.5 µM; active compounds read high.
With `CCOCCCn1c(NN)nc2ccccc2c1=O`, the inhibition is 10.3% (inactive).

Regarding `COc1ccc(Nc2ncnc3ccc(Br)cc23)c(OC)c1`, the inhibition is 67.9% (active).

In the case of `CSc1nc(-c2ccccc2)nc(C(Cl)Cl)n1`, the inhibition is 87.8% (active). As for `O=C(Nc1c[nH]c(=O)[nH]c1=O)OCc1ccccc1`, the figure is 0.994% (inactive); as for `Cc1ccccc1-n1nc(C)c2c1N=C1C(Cl)=CC(Cl)=CN1C2c1ccc(C(=O)O)cc1` (stereo not given), 5.65% (inactive); as for `COc1ccc(/C=C2\SC(=S)N(CCCC(=O)NC3CCCC3)C2=O)cc1OC`, 37.5% (inactive).

Regarding `CN(c1ccc2nc3ccccc3c(=O)n2n1)C1CCCCC1`, the inhibition is 84.7% (active).

Consider `CC(=O)c1cccc(NC(=O)C2CCN(C(=O)c3ccccc3Cl)CC2)c1`, for which the inhibition was 28.4% (inactive). As for `COc1cc(OC)cc(C(=O)N[C@H](C(=O)Nc2nc3ccccc3[nH]2)C(C)C)c1`, the figure is 71% (active); as for `COC(C[C@H](O)CC(=O)COCc1ccccc1)OC`, -3.12% (inactive); as for `CCN(CC(=O)Nc1c(F)cccc1F)C(=O)Cc1cccs1`, -11.1% (inactive).

For `Cc1ccc(S(=O)(=O)N(CC(=O)Nc2cccc([N+](=O)[O-])c2)Cc2ccc(Cl)cc2)cc1`, the inhibition was 15.8% (inactive).

Turning to `COc1ccc2c(c1)c(=Cc1ccc(N(C)C)cc1)c1cc(-c3ccccc3)[n+](C)n12`, the inhibition is 95.7% (active). As for `Cc1ccc(NC(=O)/C(=C/c2ccc([N+](=O)[O-])cc2)NC(=O)c2ccccc2)cc1`, the figure is 8.59% (inactive); as for `O=C(CCc1ccccc1Cl)Nc1ccc(S(=O)(=O)Nc2nccs2)cc1`, 12.4% (inactive); as for `Cc1ccc(CS(=O)(=O)c2ncc(Cl)c(C(=O)Nc3nnc(C)s3)n2)cc1`, 85.4% (active). Consider `O=C(COC(=O)c1ccc([N+](=O)[O-])cc1Cl)NC(=O)c1ccccc1`, for which the inhibition is -3.45% (inactive). The same measure for `OCC1(CO)CC2(C1)CC(CO)(CO)C2`: -3.8% (inactive). Consider `CCCOc1ccc(C(=O)C(CCC(CNCC)C(=O)c2ccc(OCCC)cc2)CNCC)cc1` (stereo not given), for which the inhibition was 102% (active). Take `CCOC(=O)c1c(C)nc(-c2ccccc2)nc1NC(=O)C(C)C`: the inhibition is -26.2% (inactive).

On to `O=C(O)CCCCCNc1ncnc2ccc(Br)cc12`, for which the inhibition was 1.66% (inactive). As for `COc1ccc(S(=O)(=O)N2CCCC2CNC(=O)C(=O)NC2CC2)cc1` (stereo not given), the figure is -5.39% (inactive); as for `O=C(O)c1ccc(S(=O)(=O)c2ccccc2)s1`, 11.8% (inactive); as for `CCOC(=O)CN/C=C(\C#N)c1ccc(F)cc1`, 19.8% (inactive). In the case of `CC(C)c1ccc(S(=O)(=O)N2CCN(C(=O)CN3C(=O)NC(C)(c4ccccc4)C3=O)CC2)cc1` (stereo not given), the inhibition is -4.8% (inactive). As to `COc1ccc(C(=O)/C=C/Nc2ccccn2)cc1`, the inhibition was 67.5% (active). As for `C=CCn1c(=S)[nH]c2scc(-c3ccco3)c2c1=O`, the figure is 1.55% (inactive); as for `O=C(NCC(=O)N1CCCCCCC1)c1ccccc1Cl`, -25.1% (inactive); as for `CCOC(=O)N1CCN(C(=O)C2CCCN(c3ncnc4c3sc3cccc(F)c34)C2)CC1` (stereo not given), 28.8% (inactive). The same measure for `COc1ccc(C(=O)Nc2ccnn2C2CCN(Cc3ccncc3)CC2)cc1`: -5.32% (inactive); for `COc1ccc(S(=O)(=O)N2CCOCC2)cc1NC(=O)Cc1coc2cc(C)ccc12`: 5.65% (inactive); for `O=C(/C=C/Sc1ncn[nH]1)c1ccc(Cl)cc1`: 90.5% (active). On to `Cc1ccc(CNC(=O)c2ccc(CS(=O)Cc3cccc(Cl)c3)o2)cc1` (stereo not given), for which the inhibition is 2.54% (inactive). In the case of `CCOC(=O)N1CCN(c2c(NCCCN3CCCC(C)C3)c(=O)c2=O)CC1` (stereo not given), the inhibition is -5.22% (inactive). The same measure for `CC(=O)c1ccc(N2CCN(C(=O)CCNC(=O)Cn3ccc4ccccc4c3=O)CC2)cc1`: 0.055% (inactive); for `CC(C)CN1CC(C)C(=O)N(c2ccccc2)C1=S` (stereo not given): -5.49% (inactive). For `COc1ccc(CCN2C(=O)CC(N3CCC(C(N)=O)CC3)C2=O)cc1OC` (stereo not given), the inhibition is 18.7% (inactive). As for `O=C(NCC1(N2CCCCC2)CCCCC1)c1cccc(S(=O)(=O)Nc2ccccc2Cl)c1`, the figure is -26.7% (inactive). Turning to `CC(=O)Nc1ccc(Nc2c3ccccc3nc3ccccc23)cc1`, the inhibition was 62.4% (active).

Regarding `C=CC1=C(C(=O)O)N2C(=O)[C@@H](NC(=O)/C(=N\OCC(=O)O)c3csc(N)n3)[C@H]2SC1`, the inhibition is -2.96% (inactive). Turning to `O=c1oc(/C=C/c2ccccc2)nc2ccccc12`, the inhibition is -14.4% (inactive). As for `CC1(C)C2CCC1(C)C(OC(=O)c1ccc(O)cc1)C2` (stereo not given), the figure is -0.433% (inactive); as for `CCOc1cc(N2CCOCC2)c(OCC)cc1NC(=O)c1ccc(C)s1`, 4.27% (inactive); as for `Cc1cc(C)n(CC(O)COc2ccc(C(C)(C)C)cc2)n1` (stereo not given), -18.8% (inactive). As for `Clc1ccc2nc(-c3ccccc3)nc(C(Cl)Cl)c2c1`, the figure is 90.9% (active); as for `O=[N+]([O-])c1ccc(N=NNc2ccc([N+](=O)[O-])cc2)cc1`, -19.3% (inactive). On to `COc1ccc(NC(=O)/C(Cl)=C(/Cl)S(=O)Cc2ccc(C)cc2)cn1` (stereo not given), for which the inhibition was 113% (active). As for `CCOc1ccc(NC(=O)CCC(=O)NNC(=O)NC2CCCCC2)cc1`, the figure is -2.59% (inactive).

Turning to `Cc1nc(-c2nnc(SCC(=O)Nc3cc(C(F)(F)F)cc(C(F)(F)F)c3)n2C)cs1`, the inhibition was 6.42% (inactive). The same measure for `COCCN1C(=O)C(=O)/C(=C(/O)c2ccc(S(=O)(=O)N3CCOCC3)cc2)C1c1ccc(OC)c(OC)c1` (stereo not given): 2.98% (inactive); for `COC(=O)Cc1nc2c(N)nc(N)nc2[nH]c1=O`: 3.9% (inactive). In the case of `COc1cc(/C=C2\Oc3ccc(C#Cc4ccc(O)cc4)cc3C2=O)cc(OC)c1`, the inhibition was 73.1% (active).

As to `COc1ccc(C(C[N+](=O)[O-])n2nc(C)cc2C)cc1` (stereo not given), the inhibition was 27.2% (inactive). As for `O=C(CN1CCN(c2ncccn2)CC1)Nc1ccccc1C(F)(F)F`, the figure is 18.5% (inactive). The same measure for `Cc1ccc(Cl)cc1N1CCN(C(=O)c2cccc3c(=O)c(C)c(-c4ccccc4)oc23)CC1`: 9.36% (inactive). Turning to `CC(C)(C)n1nc(Cc2cccc3ccccc23)c(C#N)c1N`, the inhibition was 4.42% (inactive). The same measure for `Cc1csc(NC(=O)c2ccc(C)s2)n1`: -57.3% (inactive); for `C=CCNc1nnc(SCC(=O)N2CCCCC2)c2ccccc12`: 11.5% (inactive); for `CC(C)(C)n1nc2c(c1NC(=O)c1ccc(S(=O)(=O)N3CCCC3)cc1)CS(=O)C2` (stereo not given): -11.4% (inactive).

For `CCC1=C(OC(=O)N(CC)CC)N2C(=O)OC(=NCCc3c[nH]c4ccccc34)[C@]2(C)[C@H]2C1=CC[C@H]1C(=O)N(CC)C(=O)[C@H]12`, the inhibition was 1.76% (inactive).

As to `COc1cc(O)c2c(=O)c3c(O)c(O)ccc3oc2c1OC`, the inhibition was -1.36% (inactive). As for `CC(C)c1cc(C(=O)N/N=C/C(Br)=C/c2ccccc2)n[nH]1`, the figure is 11.7% (inactive); as for `COc1ccc2[nH]c3c(C)c4cc[n+](C)cc4c(C)c3c2c1`, 50.4% (inactive); as for `CCCCCn1c(=O)c(C(=O)OCC)c(Cl)c2ccccc21`, 6.88% (inactive). As to `COc1ccc(-c2cc(=O)oc3cc(OC(C)C(=O)Nc4ccc(CN5CCOCC5)cc4)ccc23)cc1` (stereo not given), the inhibition is -4.64% (inactive). Regarding `Cc1ccc(S(=O)(=O)N2CCN(C(=O)c3cc(S(=O)(=O)N4CCOCC4)ccc3F)CC2)cc1`, the inhibition was 3.63% (inactive). For `CC(C)(CCl)C(=O)Nc1ccc(Sc2ccc(F)cc2)cc1`, the inhibition was -9.91% (inactive). The same measure for `CCc1ccc(CNC(=O)C2CCN(c3nnc(C)c4c(C)n(-c5ccc(C)cc5)nc34)CC2)cc1`: 96.1% (active); for `CCOC(=O)N1CCN(S(=O)(=O)c2cc3c(cc2C)NC(=O)CO3)CC1`: 2.83% (inactive); for `Clc1cccc(-c2nc(NCC3CCCO3)c3ccccc3n2)c1` (stereo not given): -7.27% (inactive). For `COc1ccccc1-c1nnc2n1N=C(c1ccc(OC(F)F)c(OCC3CC3)c1)CS2`, the inhibition is -4.86% (inactive). Consider `CC(=NNC(=S)N1CCCCCC1)c1ccccn1`, for which the inhibition was 58.9% (inactive). As for `CC(=O)N(CC(O)CO)c1c(I)c(C(=O)NCC(O)CO)c(I)c(C(=O)NCC(O)CO)c1I` (stereo not given), the figure is -3.11% (inactive); as for `CC[C@]12c3[nH]c4ccc(Cl)cc4c3CCN1C(=O)[C@@H](CC(=O)NCCCOC)C[C@@H]2C(=O)N1CCN(C(=O)c2ccco2)CC1`, -7.5% (inactive); as for `COc1ccc(NC(=O)N2CCCC2C(=O)NCc2ccccc2Cl)cc1` (stereo not given), 11.5% (inactive).

For the molecule `O=C(C1CC(=O)N(C2CCCC2)C1)N1CCN(c2cccc(C(F)(F)F)c2)CC1` (stereo not given), the inhibition is 3.91% (inactive). `CN(CC(=O)NCCc1ccc(F)cc1)CC(=O)Nc1ccc(F)c(F)c1F`: the inhibition was 19.3% (inactive). The same measure for `CC1(C)N=C(N)NC(Nc2ccc(Cl)cc2)=N1`: 4.8% (inactive).

As to `Cc1ccc(-n2c(O)c(C=Nc3ccc(S(=O)(=O)Nc4ncccn4)cc3)c3ccccc3c2=O)cc1C`, the inhibition was 7.63% (inactive). As to `Cc1cc2oc(=O)cc(CN3CCN(Cc4ccccc4)CC3)c2cc1C`, the inhibition is -7.61% (inactive). The same measure for `CC1CN(C(=O)CCC(=O)NCc2cccnc2)c2ccccc2O1` (stereo not given): -4.62% (inactive); for `Cn1c(=O)c2c(n(Cc3ccccc3)c1=O)NC(=O)C2CC(=O)N1CCc2ccccc2C1` (stereo not given): -5.67% (inactive); for `CC(C)=CCc1ccc(O)c(=O)cc1C(C)C`: 71.6% (active). `CC[C@H]1CN2CCc3cc(OC)c(OC)cc3[C@@H]2C[C@@H]1C[C@H]1NCCc2cc(OC)c(OC)cc21`: the inhibition is 85.1% (active). In the case of `Cc1cc2oc3ccc(NCCC4CCCN4C)cc3c(=O)c2cc1C` (stereo not given), the inhibition is 82.2% (active). As for `CC(C)(C)OC(=O)C[C@@H]1C/C=C\C[C@@H](CC(=O)N[C@H](CO)Cc2ccccc2)C(=O)NC[C@@H](c2ccccc2)OC1=O`, the figure is 1.12% (inactive); as for `Cn1c(=O)n(C)c2cc(S(=O)(=O)N3CCCc4ccccc43)ccc21`, 0.873% (inactive); as for `Cc1cccc(-n2ncc(Cl)c(Cl)c2=O)c1`, 72.1% (active). As for `CCN(C(=O)COC(=O)Cc1c(F)cccc1Cl)c1c(N)n(Cc2ccccc2)c(=O)[nH]c1=O`, the figure is -2.14% (inactive); as for `O=C(NCCc1ccc(C(F)(F)F)cc1)c1ccc2c(c1)OCO2`, -3.11% (inactive). The same measure for `O=[N+]([O-])c1ccccc1/C=C/CN1CCCC(CO)C1` (stereo not given): 3.33% (inactive); for `O=C(C[C@H]1C[C@H](C(=O)N2CCOCC2)[C@@]2(CCC3CCCC3)c3[nH]c4ccc(Cl)cc4c3CCN2C1=O)NCc1ccco1`: 21.2% (inactive); for `CCOc1ccc(N/C=C/C(=O)c2ccccc2)cc1`: 8.94% (inactive). In the case of `Cc1ccccc1N1CCN(C(=O)c2cccnc2)CC1`, the inhibition was 2.88% (inactive). Take `O=C(NC(Nc1nc2ccc([N+](=O)[O-])cc2s1)(C(F)(F)F)C(F)(F)F)c1ccccc1`: the inhibition is 70.9% (active).

For orientation: inhibition means the change of the read-out against control, counted positive when it falls.
